Test results from PubChem BioAssay (NCATS).
Results filed as inconclusive are left out. Activity calls are given as the source filed them. Unless noted, calls come from the whole dose curve; as a rule, active = well fitted curve in the direction sought with a large enough effect; inconclusive = small, poorly fitted or top-dose-only effect, or another doubt; inactive = no such curve, though single readings can be large; an effect the other way counts as inactive or inconclusive.

Legend:
[1] = Cell Viability - LYMP2-001 (AID 921); note: series mostly up to about 92 µM; nearly all actives have a fitted effect of over 70% in size
Procedure, shortened: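 A lymphoblastoid cell line of human origin was treated with library compounds across a concentration series for 24 hours, and viable cell number was estimated from ATP-driven luciferase light output. Hill modeling gave AC50.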

[2] = MultiTox-Fluor Cytotoxicity Assay - LYMP1-001 - Dead Cells (AID 946)
Procedure, shortened: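 Cytotoxicity as increased dead-cell protease fluorescence (bis-AAF-R110, 485/520 nm), read 60 min after MultiTox-Fluor reagent. Human lymphoblastoid line exposed 16 h; Hill-fitted AC50, with DMSO as 0% and 15 uM tetraoctylammonium bromide as 100%.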

[3] = MultiTox-Fluor Cytotoxicity Assay - LYMP1-001 - Live Cells (AID 947)
[4] = Cell Viability - LYMP1-002 - Assay at 16 hr (AID 948)
Procedure, shortened: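 In this qHTS, lymphoblastoid LYMP1-002 cells (human) receive compounds for 16 hr at 37 C. Viability is taken from CellTiter-Glo ATP luminescence, and AC50 derives from standard Hill fits.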

[5] = MultiTox-Fluor Cytotoxicity Assay - LYMP1-002 - Live Cells (AID 955);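 note: cells exposed to compound for 16 hours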
Procedure, shortened: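 LYMP1-002 lymphoblastoid cells; 2500 cells/well; 16 hr compound exposure, 37 C; MultiTox-Fluor reagent 60 min RT; live-cell fluorescence Ex/Em=405/510; qHTS concentration-response, Hill-equation AC50; tetraoctylammonium bromide positive control.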

[6] = MultiTox-Fluor Cytotoxicity Assay - LYMP1-002 - Dead Cells (AID 960); note: nearly all actives have a fitted effect of over 60% in size
Procedure, shortened: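 Readout: fluorescence at 485/520 from cell-impermeant bis-AAF-R110 cleaved by proteases leaking from damaged cells. LYMP1-002 lymphoblastoid line, 16 hr compound treatment at 37 C, concentration-response in qHTS format; Hill-equation AC50 values.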

[7] = MultiTox-Fluor Cytotoxicity Assay - LYMP1-003 - Dead Cells (AID 961); note: nearly all actives have a fitted effect of over 70% in size
Procedure, shortened: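 Dead-cell protease release, detected as bis-AAF-R110 fluorescence at 485/520 nm, was measured in LYMP1-003 cells after 16 h compound treatment at 37 C. AC50 values came from Hill-modeled qHTS curves normalized to DMSO (0%) and 15 uM tetraoctylammonium bromide (100%).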

[8] = MultiTox-Fluor Cytotoxicity Assay - LYMP1-003 - Live Cells (AID 962);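 note: cells exposed to compound for 16 hours at 37 °C; cytotoxic hits lower the live-cell protease signal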
Procedure, shortened: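 Readout: live-cell fluorescence (Ex/Em=405/510) from GF-AFC cleavage after 60 min MultiTox-Fluor reagent at room temperature. Lymphoblastoid LYMP1-003 cells, 16 hr compound treatment, 37 C. Concentration-response fitted to standard Hill equation for AC50.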

[9] = Cell Viability - LYMP1-003 - Assay at 24 hr (AID 963)
Procedure, shortened: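 CellTiter-Glo luminescence (intracellular ATP) read after 24 hr, 37 C compound exposure of 2500 LYMP1-003 human lymphoblastoid cells/well in complete medium; qHTS concentration series; AC50 via standard Hill equation.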

[10] = Cell Viability - LYMP1-003 - Assay at 40 hr (AID 964); note: series mostly up to about 92 µM; nearly all actives have a fitted effect of over 60% in size
Procedure, shortened: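 LYMP1-003 lymphoblastoid cells, 2500/well; 5 hr preincubation, 40 hr compound exposure, 37 C; CellTiter-Glo 30 min RT; luminescence; Hill-fit AC50. Positive control tetraoctylammonium bromide.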

[11] = Cell Viability - LYMP2-003 (AID 965);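 note: cells exposed to compounds for 24 h before reading; nearly all actives have a fitted effect of over 50% in size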
Procedure, shortened: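 qHTS, human lymphoblastoid line, 2500 cells/well, complete medium. 24 h drug, 37 C. ATP-based luminescent readout; Hill-fit AC50.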

[12] = Cell Viability - LYMP2-004 (AID 966); note: nearly all actives have a fitted effect of over 65% in size
Procedure, shortened: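 Luminescent ATP read-out (CellTiter-Glo, 30 min RT) after 24 hr compound exposure at 37 C; 2500 lymphoblastoid cells/well, complete medium. Decrease in ATP = cytotoxicity; AC50 from standard Hill model.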

[13] = Cell Viability - LYMP2-009 (AID 968); note: series mostly up to about 92 µM; nearly all actives have a fitted effect of over 55% in size
[14] = Cell Viability - LYMP2-011 (AID 969); note: nearly all actives have a fitted effect of over 60% in size
Procedure, shortened: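 Luminescent ATP read-out (CellTiter-Glo, 30 min RT) after 24 hr compound exposure at 37 C in human lymphoblastoid cells, 2500 cells/well. Decreasing ATP indicates cytotoxicity; AC50 from standard Hill fit.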

[15] = molecular target: Muscarinic acetylcholine receptor M1 (Rattus norvegicus) (UniProt P08482); assay: qHTS Assay for Antagonists of Acetylcholine Muscarinic M1 Receptor: Kinetic Measurement of Intracellular Calcium Response (AID 943);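 note: Fluo-4 calcium signal as peak divided by basal fluorescence over 4 min; series mostly up to about 35 µM; nearly all actives have a fitted effect of over 75% in size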
Chain of Muscarinic acetylcholine receptor M1 (Rattus norvegicus) (P08482 whole entry, looked up): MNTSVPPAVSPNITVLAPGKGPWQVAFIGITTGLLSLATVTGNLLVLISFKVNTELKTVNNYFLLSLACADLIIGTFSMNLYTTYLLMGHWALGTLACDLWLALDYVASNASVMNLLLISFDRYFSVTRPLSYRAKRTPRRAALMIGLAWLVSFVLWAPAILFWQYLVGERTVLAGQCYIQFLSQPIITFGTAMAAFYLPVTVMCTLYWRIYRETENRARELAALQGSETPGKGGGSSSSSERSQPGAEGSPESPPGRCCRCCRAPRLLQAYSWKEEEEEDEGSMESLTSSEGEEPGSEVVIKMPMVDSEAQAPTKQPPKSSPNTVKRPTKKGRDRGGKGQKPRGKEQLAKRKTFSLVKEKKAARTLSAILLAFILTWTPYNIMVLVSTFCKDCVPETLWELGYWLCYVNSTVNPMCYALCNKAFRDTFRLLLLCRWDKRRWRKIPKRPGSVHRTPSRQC
Procedure, shortened: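 Read-out: peak over basal Fluo-4 fluorescence, kinetic at 1 Hz for 4 min after EC80 carbachol (100 nM final). Rat M1-CHO cells, dye loaded 1 h at 37C, compound added 10 min before agonist.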

[16] = molecular target: Muscarinic acetylcholine receptor M1 (Rattus norvegicus) (UniProt P08482); assay: qHTS Assay for Antagonists of Acetylcholine Muscarinic M1 Receptor: Measurement of IP-One Response (AID 944); note: nearly all actives have a fitted effect of over 75% in size
Procedure, shortened: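 Read-out: HTRF competition between d2-IP1 and Eu-cryptate anti-IP1 antibody, emission 620 and 665 nm. Stimulus was carbachol, EC80 (200 nM), for 30 min in M1-CHO cells (rat receptor), after 10 min compound pre-treatment.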

[17] = molecular target: Pyruvate kinase (Leishmania mexicana) (UniProt Q27686); assay: qHTS Validation Assay for Inhibitors of Leishmania Mexicana Pyruvate Kinase (AID 945)
Chain of Pyruvate kinase (Leishmania mexicana) (Q27686 2-499 E452W): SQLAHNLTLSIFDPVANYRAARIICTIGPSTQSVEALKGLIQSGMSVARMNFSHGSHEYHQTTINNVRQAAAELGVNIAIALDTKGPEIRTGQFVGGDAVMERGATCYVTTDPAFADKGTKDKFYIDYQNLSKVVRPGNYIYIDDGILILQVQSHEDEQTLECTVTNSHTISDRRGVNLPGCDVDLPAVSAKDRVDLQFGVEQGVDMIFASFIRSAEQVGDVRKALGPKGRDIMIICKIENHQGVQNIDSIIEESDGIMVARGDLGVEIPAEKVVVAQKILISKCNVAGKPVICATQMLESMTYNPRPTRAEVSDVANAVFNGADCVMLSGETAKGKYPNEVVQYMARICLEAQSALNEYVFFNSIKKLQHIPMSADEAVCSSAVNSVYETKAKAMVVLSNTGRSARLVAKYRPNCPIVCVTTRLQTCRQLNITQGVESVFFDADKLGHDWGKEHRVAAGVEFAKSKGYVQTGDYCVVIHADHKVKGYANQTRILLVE
Procedure, shortened: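 LmPYK E451W 0.2 nM; 0.5 mM PEP, 0.1 mM ADP, 7 mM MgCl2, 50 mM KCl, imidazole pH 7.2, 0.01% Tween 20, 0.05% BSA; 1 h RT; PKLight luminescence; DMSO-normalized.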

[18] = molecular target: Pyruvate kinase PKM (Homo sapiens) (UniProt P14618); assay: qHTS Assay for Activators of Human Muscle Pyruvate Kinase (AID 954; active = well fitted curve in the direction sought with a large enough effect, not every such curve was filed as active)
Chain of Pyruvate kinase PKM (Homo sapiens) (P14618 whole entry, looked up): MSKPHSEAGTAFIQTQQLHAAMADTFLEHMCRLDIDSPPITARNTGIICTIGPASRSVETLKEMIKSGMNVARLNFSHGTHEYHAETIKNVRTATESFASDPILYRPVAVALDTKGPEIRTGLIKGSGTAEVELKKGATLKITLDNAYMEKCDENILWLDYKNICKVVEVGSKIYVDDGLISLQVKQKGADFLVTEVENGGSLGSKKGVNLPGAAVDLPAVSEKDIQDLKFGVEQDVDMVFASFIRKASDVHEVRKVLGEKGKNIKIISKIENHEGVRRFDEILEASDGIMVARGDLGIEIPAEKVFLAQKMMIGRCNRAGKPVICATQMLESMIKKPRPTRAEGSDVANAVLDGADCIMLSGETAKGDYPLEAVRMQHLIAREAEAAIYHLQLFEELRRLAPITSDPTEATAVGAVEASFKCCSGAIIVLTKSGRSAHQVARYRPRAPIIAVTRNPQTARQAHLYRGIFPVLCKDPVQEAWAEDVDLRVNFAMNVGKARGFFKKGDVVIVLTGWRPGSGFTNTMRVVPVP
Procedure, shortened: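 ATP production by PKM2 detected via luciferase luminescence after 1 h room-temperature reaction (0.1 nM enzyme, PEP at Km 0.5 mM, ADP 0.1 mM, pH 7.2 imidazole buffer). Inhibition scaled to no-enzyme control; activation referenced to 0.3 nM enzyme wells.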

[19] = Cell Viability - LYMP2-005 (AID 967); note: series mostly up to about 92 µM
Procedure, shortened: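 Luciferase-based ATP quantitation served as the viability measure in human lymphoblastoid LYMP2-005 cells exposed to test compounds for 24 h at 37 C in complete culture medium. Potency (AC50) was obtained by fitting concentration-response curves with the Hill equation.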

[20] = Confirmation and Secondary Assay for Modulators of Hemoglobin Beta Chain Splicing at IVS2 705 locus (AID 930);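 note: HeLa cells stably expressing the EGFP-705 splicing reporter; series mostly up to about 46 µM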
Procedure, shortened: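 HeLa cells stably carrying EGFP interrupted by mutant beta-globin IVS2-705 intron (CMV-driven) were seeded at 500 cells/well, treated next day with compound for 2 days at 37C; corrected splicing restores EGFP, read as total peak GFP intensity per well.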

Measured: outcome

C=C1C[C@]23C[C@@]1(O)CC[C@H]2[C@@]12C=C[C@H](O)[C@@](C)(C(=O)O1)[C@H]2[C@@H]3C(=O)O
not listed: [15] | [16] | [17] | [18] | [19] | [20]
inactive: all other assays above

CC(C)C[C@H](NC(=O)[C@@H]1O[C@H]1C(=O)O)C(=O)NCCCCN=C(N)N
inactive: [15] | [16] | [17] | [18]

C[C@]1(C2CCCC2)Cc2cc(OCC(=O)O)c(Cl)c(Cl)c2C1=O
inactive: [15] | [16] | [17] | [18]

COc1ccc(CCC(=O)c2c(O)cc(O[C@@H]3O[C@H](CO)[C@@H](O)[C@H](O)[C@H]3O[C@@H]3O[C@@H](C)[C@H](O)[C@@H](O)[C@H]3O)cc2O)cc1O
not listed: [15] | [16] | [17] | [18] | [20]
inactive: all other assays above

CCOC(=O)C(CCc1ccccc1)NC(C)C(=O)N1Cc2ccccc2CC1C(=O)O (centres undefined)
inactive: [20]

O=C(/C=C/C=C/c1ccc2c(c1)OCO2)N1CCCCC1
inactive: [20]
